High-throughput results (PubChem)
Shown are actives, neighbours in structure and some others; about 9.4% of the full set was active somewhere.
SMN2 splice enh: qHTS Assay for Enhancers of SMN2 Splice Variant Expression; AID 1458, 2008; 210,000 compounds, 2.8% hits; HEK293 SMN2-luciferase splicing reporter, luminescence, 30-36 h; Potency, µM (series often up to 46.1 µM), for the others: at the highest dose activity change, positive = activation, hits mostly activators; note: % of control where 0% means no effect; nearly all actives have a fitted effect of over 55% in size
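qHTS luciferase splicing reporter: luminescence rises when SMN2 exon 7 is included in transfected HEK293 cells. Compound exposure lasted 30-36 h at 37C, with 4.5 mM final sodium butyrate as control, followed by a ONE-Glo read.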
NPC1 prom act: qHTS Assay for NPC1 Promoter Activators; Huh7 NPC1 promoter luciferase reporter, 24 h; Potency, µM (series often up to 9.22 µM), for inactives: top-dose activation, hits mostly activators; 320,000 compounds, 2.4% hits; AID 485313, 2010; note: % of control where 0% means no effect; nearly all actives have a fitted effect of over 60% in size
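In 1536-well qHTS, Huh7 cells harboring an NPC1 promoter–luciferase construct received compound for 24 h; activation was quantified by luminescence following luciferase reagent addition.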
Rab9 promoter act: qHTS Assay for Rab9 Promoter Activators | Huh7 Rab9 promoter-luciferase reporter, luminescence, 24 h | Potency, µM (titrated, usually from 9.22 µM), inactives show at the top dose activation, negative = inhibition, hits mostly activators | 320,000 compounds, 2.8% hits; note: % of control where 0% means no effect; nearly all actives have a fitted effect of over 60% in size
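Steps: seed 1500 Huh7 Rab9-luc cells per well, rest 2 h at 37 °C; add compound in DMSO; incubate 24 h; add luciferase reagent, 10 min ambient; read luminescence.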
ELG1 repair inh: qHTS screen for small molecules that inhibit ELG1-dependent DNA repair in human embryonic kidney (HEK293T) cells expressing luciferase-tagged ELG1 | HEK293T ELG1-luciferase reporter, luminescence, 16 h; DNA damage induced by 5-fluorouridine | AID 504467, 2011 | 330,000 compounds, 2.3% hits | Potency, µM (top dose mostly 46.1 µM), for inactives: at the highest dose activity change, negative = inhibition, actives largely listed as inhibitors; note: % is set by controls: 0 for no effect and ±100 for the full control effect; nearly all actives have a fitted effect of over 55% in size
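Overnight (16 hr) co-exposure of 2,000 cells/well to 5-fluorouridine and compound at 37 °C preceded detection. Luciferase was quantified via ONE-Glo luminescence; loss of signal denotes inhibition.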
FLuc modulator: qHTS profiling assay for firefly luciferase inhibitor/activator using purifed enzyme and Km concentrations of substrates (counterscreen for miR-21 project); Luciferin 4-monooxygenase (Photinus pyralis), P08659; purified FLuc, Km substrates, luminescence inhibition; Potency, µM (highest dose often 57.5 µM), inactives show top-dose activity change, negative = inhibition, hits mostly inhibitors; 360,000 compounds, 6.9% hits; AID 588342, 2011;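 note: plate controls were vehicle for no effect and reference inhibitor for full effect; nearly all actives have a fitted effect of over 55% in size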
Target sequence (P08659 whole entry, looked up): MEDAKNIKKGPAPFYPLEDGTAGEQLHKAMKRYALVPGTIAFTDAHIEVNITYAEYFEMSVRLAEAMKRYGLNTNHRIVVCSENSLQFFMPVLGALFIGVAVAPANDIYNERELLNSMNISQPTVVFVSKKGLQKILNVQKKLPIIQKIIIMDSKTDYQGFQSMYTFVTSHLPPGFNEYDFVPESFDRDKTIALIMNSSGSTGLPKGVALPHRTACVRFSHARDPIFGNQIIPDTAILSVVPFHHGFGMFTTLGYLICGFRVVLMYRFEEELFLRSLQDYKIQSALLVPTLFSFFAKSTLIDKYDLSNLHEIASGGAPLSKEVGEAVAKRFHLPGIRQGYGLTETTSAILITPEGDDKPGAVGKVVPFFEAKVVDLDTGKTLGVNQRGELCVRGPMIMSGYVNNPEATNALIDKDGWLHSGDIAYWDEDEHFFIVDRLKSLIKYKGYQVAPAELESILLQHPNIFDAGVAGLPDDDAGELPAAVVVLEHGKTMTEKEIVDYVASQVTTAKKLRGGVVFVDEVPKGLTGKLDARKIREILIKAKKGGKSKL
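Purified P. pyralis luciferase, 10 nM final, with Km-level 10 uM D-luciferin and 10 uM ATP in 50 mM Tris acetate pH 7.5, 10 mM Mg acetate, 0.01% Tween-20, 0.05% BSA; 6-point qHTS titration about 60 µM downward; luminescence read.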
ELG1 genotox: qHTS screen for small molecules that induce genotoxicity in human embryonic kidney (HEK293T) cells expressing luciferase-tagged ELG1. HEK293T ELG1-luciferase reporter, luminescence, 16 h. Potency, µM (top dose mostly 46 µM), for the others: top-dose activity change, positive = activation, hits mostly activators. 330,000 compounds, 1.3% hits. AID 504466, 2011; note: % of control where 0% means no effect; nearly all actives have a fitted effect of over 60% in size
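Quantitative HTS format in 1536-well plates. HEK293T ELG1-luciferase reporter cells receive test compound and are incubated 16 hr at 37 °C, 5% CO2; ONE-Glo added, 30 min room temperature, then luminescence read.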
Active calls of the source: *; ? = inconclusive; / = not tested or not shown; [ ] = remark or other dose. Calls come from the whole dose curve; as a rule, active = well fitted curve in the direction sought with a large enough effect; inconclusive = small, poorly fitted or top-dose-only effect, or another doubt; inactive = no such curve, though single readings can be large; an effect the other way counts as inactive or inconclusive. Potency is the fitted concentration of half-maximal effect.

SMILES	SMN2 splice enh	NPC1 prom act	Rab9 promoter act	ELG1 repair inh	FLuc modulator	ELG1 genotox
CSC1=N/C(=C\c2ccc(C)cc2)C(=O)S1	-14%	0%	4%	-15%	?	-2%
C/C(=N\NC(=O)c1nn(C)cc1Br)c1cccc(NC(=O)c2ccncc2)c1	12%	8%	18%	28%	12µM*	1%
O=C1NC2(CCCCC2)C(=O)N1/N=C/c1ccc(O)cc1O	-4%	0%	0%	11%	17µM*	-2%
CCn1c(Oc2ccc(F)cc2)nc2c1c(=O)n(C)c(=O)n2C	-16%	7%	-4%	8.2µM*	2%	-21%
CC(=O)c1sc(NC(=O)C2COc3ccccc3O2)nc1C (configuration not stated)	3.2µM*	0.45µM*	0.35µM*	?	1.9µM*	?
Cc1ccc(OCCCC(=O)Nc2nc3ccccc3[nH]2)cc1	9%	7%	3%	-12%	3%	0%
COc1ccc(OC)c(Nc2nc(=O)c3cccnc3s2)c1	3%	-33%	-14%	-6%	17µM*	8%
Cc1sc(NC(=O)/C=C/c2ccco2)c(C(=O)OC(C)C)c1C	/	-2%	-4%	15%	0%	3%
COc1ccc(CC(=O)Nc2c(C(=O)Nc3ccc(F)cc3)oc3ccccc23)cc1OC	11%	/	/	/	-6%	/
Cc1oc2ccc(O)c(CN3CCCC3)c2c1C(=O)Nc1ccc(C(C)C)cc1	-6%	/	/	/	-16%	/
COc1ccccc1C(=O)Nc1cccc(C(=O)OCc2cc(=O)n3cc(C)sc3n2)c1	/	/	/	/	-13%	/
O=C(NCCc1ccc(Cl)cc1)c1ccc2c(c1)OCCO2	/	0.4µM*	0.32µM*	?	1.2µM*	2.3µM*
Cc1cccc(C=Nc2ccc3c(c2)oc2ccccc23)c1O	10µM*	26%	4µM*	?	?	16%
O=S(=O)(c1ccc(-c2nc3ccccc3s2)cc1)N1CCCC1	-13%	?	2.8µM*	?	-12%	?
O=C(/C=C/c1ccco1)Nc1scc(-c2ccccc2)c1C(=O)O	/	0.45µM*	0.5µM*	?	4.8µM*	?
CCCn1nnnc1SCC(=O)N1CCCc2ccccc21	-7%	-5%	-2%	?	?	15µM*
CC(=O)c1c(C)[nH]c2ccccc2c1=O	4%	-3%	1%	-13%	2%	0%
Cc1cccc(-n2cc(-c3ccccc3)c3c(NC(C)C)ncnc32)c1	/	/	/	/	-4%	/
c1ccc(Cn2ncc3c(N4CCCCC4)ncnc32)cc1	-19%	8%	13%	2%	-1%	5%
CCOCCCNC(=O)c1cc(=O)n(Cc2cccc(C)c2)c2ccccc12	-5%	-6%	0%	16µM*	-5%	-4%
COc1ccc(Cl)cc1NC(=O)Cn1ncc2c3ccccc3n(Cc3ccccc3)c2c1=O	0%	/	/	/	-7%	/
CC1CN(S(=O)(=O)c2ccc(C(=O)Nc3nnc(-c4ccc5c(c4)CCCC5)o3)cc2)CC(C)O1 (configuration not stated)	-62%	-30%	-32%	2.6µM*	-15%	-11%
Brc1ccc2nc(-c3c[nH]c4ccccc34)cn2c1	10µM*	2.2µM*	1µM*	?	1.5µM*	?
COc1ccc(-c2csc(NC(=O)CN3C(=O)C4CCCCC4C3=O)n2)c(OC)c1 (configuration not stated)	/	5%	-5%	-12%	?	0%
CCc1ccc(/C=C2/C(=O)NC(=O)N2C(C)=O)cc1	/	15%	28%	?	8.5µM*	12%
SMILES	SMN2 splice enh	NPC1 prom act	Rab9 promoter act	ELG1 repair inh	FLuc modulator	ELG1 genotox
Cc1ccc(C2Nc3ccccc3-c3nc4ccccc4n32)o1 (configuration not stated)	11µM*	?	?	?	11µM*	?
Nc1cc2nc[nH]c2cc1N	3%	-7%	11%	?	15µM*	19%
Cc1cccc(-c2c3c(=O)n(C)c(=O)n(C)c3cn2-c2cc(N)c(Cl)cc2Cl)c1	0%	/	/	/	3%	/
CCc1ccc(-n2c(C)cc(/C=N/NC(=O)c3ccncc3)c2C)cc1	-15%	4%	-1%	?	12µM*	-11%
O=C(c1ccc(Cl)c(Cl)c1)N1CCN(c2ccccn2)CC1	/	-2%	-1%	-23%	0%	-4%
CCOC(=O)c1cnc2c(-c3ccc(Cl)cc3)cnn2c1C	11µM*	1.8µM*	0.89µM*	?	0.6µM*	2.6µM*
Nc1c(-c2ccc(Cl)cc2)cnc2c(-c3ccc(F)cc3)cnn12	/	0.56µM*	0.5µM*	?	1.5µM*	7.3µM*
O=C(/C=C/Sc1ccccc1)c1ccccc1	15%	2%	13%	-25%	0.43µM*	?
Cc1ccc(CCNC(=O)c2cccc(N3CCCC3=O)c2)cc1	/	18%	29%	?	?	12%
CCOC(=O)c1cnn2c(C(F)(F)F)cc(-c3ccc(Br)cc3)nc12	/	/	/	/	2%	/
Nc1nc(SCCN2C(=O)c3ccccc3C2=O)n[nH]1	14%	0%	-8%	14%	-1%	0%
Cc1ccc(Nc2nc(-c3ccc(F)cc3)cs2)nc1	/	3.5µM*	4µM*	?	4.3µM*	?
CSc1ccc(/C=C/C(=O)c2ccc(NC(=O)Cc3ccccc3)cc2)cc1	-10%	0%	4%	5%	12µM*	-4%
O=[N+]([O-])c1cc(-c2cnc3ccccc3n2)ccc1Oc1ccc(F)cc1	-23%	19%	17%	?	?	5%
O=C(Nc1ccc2c(c1)CCC2)c1ccccc1F	4.5µM*	0.89µM*	0.71µM*	?	3µM*	?
COc1ccc(-c2nc(CSCC(=O)N3CCN(c4cccc(C)c4C)CC3)c(C)o2)cc1OC	/	/	/	/	-18%	/
CN(C)C(=O)c1ccc2c(c1)N(CC(=O)NCc1ccc(F)cc1)C(=O)C1CCCCN21 (configuration not stated)	/	/	/	/	-1%	/
O=C1c2ccccc2C(=O)N1CCSc1nc2ccccc2c(=O)n1CCCN1CCOCC1	2%	2%	-2%	7%	-6%	-9%
CCOc1ccc(-c2cc(CCCC(=O)NCCc3ccccc3)no2)cc1	-30%	10%	-2%	0%	?	?
Nc1nonc1-c1noc(N2CCOCC2)n1	-45%	0%	5%	?	-11%	6%
COc1ccc(OCc2cccc(C(=O)Nc3ccc(CN4CCCCC4)cc3)c2)cc1	1.8µM*	1.1µM*	0.89µM*	?	12µM*	?
